From PubChem BioAssay
dFosB act-1: mouse delta FosB homodimer activation; purified delta FosB, TAMRA-CDK5 oligo fluorescence polarization; percent of positive-control signal above neutral wells; 340,000 compounds, 0.99% hits; activation, % at 25 µM; AID 493131;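 active = mean activation above about 17%, with every replicate also reaching it, limit read from the data, passing the limit was not always enough; inconclusive = only one of the two conditions met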
Target sequence (P13346 whole entry, looked up): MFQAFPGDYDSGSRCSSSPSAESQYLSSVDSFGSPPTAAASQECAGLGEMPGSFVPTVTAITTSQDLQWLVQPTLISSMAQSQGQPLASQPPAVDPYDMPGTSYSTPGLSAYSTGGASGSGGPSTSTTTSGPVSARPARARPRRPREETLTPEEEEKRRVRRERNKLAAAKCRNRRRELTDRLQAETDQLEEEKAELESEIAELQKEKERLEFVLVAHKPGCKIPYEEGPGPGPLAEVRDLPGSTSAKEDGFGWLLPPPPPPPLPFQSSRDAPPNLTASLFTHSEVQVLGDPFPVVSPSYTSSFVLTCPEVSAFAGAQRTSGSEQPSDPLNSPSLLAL
MEKK2wt PB1 HTS: raises or lowers MEK5 binding to wildtype human MEKK2 PB1 domain; 290,000 compounds, 1.1% hits; AID 1531; bead flow cytometry, Alexa488-MEK5 binding to MEKK2 WT; actives lie on both sides; Q9Y2U5; binding response (% of control), % at 10 µM; in the data active = binding response below about 67% or above about 130%; inconclusive = no clear call, values can overlap the other calls; inactive = in between
DNA FID counter: fluorescent intercalator displacement, NS3 helicase counter-screen | DNA fluorescent intercalator displacement, fluorescence | inhibition, % at 7.9 µM | 290,000 compounds, 0.17% hits; in the data active = inhibition above about 37%;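 also: higher means more ethidium bromide displaced from hairpin DNA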
MEKK3 PB1 HTS: modulators (inhibitors or enhancers) of MEK5 binding to human MEKK3 PB1 domain. Q99759. bead-based flow cytometry, Alexa488-MEK5 binding to MEKK3; actives lie on both sides; 0 = blocked by unlabeled MEK5, 100 = vehicle. binding response (% of control), % at 10 µM. 290,000 compounds, 1.4% hits. AID 1529;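 active = binding response more than 3 SD above or below the average of its plate-row segment, actives on both sides; inconclusive = wells at one plate position flagged as instrument error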;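 also: Alexa488 bead fluorescence after subtracting the streptavidin-only scavenger bead signal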
MEKK2mut PB1 HTS: signal of MEK5 binding to mutant human MEKK2 PB1 domain. AID 1530. percent response, % at 10 µM. bead flow cytometry, Alexa488-MEK5 binding to MEKK2 mutant. 290,000 compounds, 0.35% hits; in the data active = percent response above about 24%, passing the limit was not always enough
dFosB act-2: activators of mouse delta FosB homodimer DNA binding; purified delta FosB, TAMRA-CDK5 oligo fluorescence polarization; normalised: neutral wells 0, positive control 100; AID 588690; 2,400 tested, under 10 active; activation, % at 24.9 µM; shares compounds with dFosB act-1;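 active = highest replicate activation at or above 34% and every replicate reaching that threshold; inconclusive = meets only one of the two criteria; inactive = meets neither criterion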;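 also: higher polarization means more probe DNA bound by delta FosB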
Large screens that a line does not name were inactive (follow-up assays come after a bar, where shown). Only some compounds are listed: those with a hit (about 2.9% of all), similar ones and a draw of the others.

N#Cc1c(NC(=O)COC(=O)c2ccc(O)cc2O)sc2c1CCC2	dFosB act-1 38.9 (no result: MEKK2wt PB1 HTS, DNA FID counter, MEKK3 PB1 HTS, MEKK2mut PB1 HTS) | dFosB act-2 inactive
CCOC(=O)c1cnc2c(ccc3ccccc32)c1NCCO	none
COc1ccc(C(=O)Cn2nnc(-c3ccccc3NC(=O)c3ccco3)n2)cc1	none
COc1cc2cc(CN(Cc3cccs3)C(=S)Nc3ccccc3)c(=O)[nH]c2cc1OC	none
C/C(=N\N=C(/N)SC1CC(=O)N(c2ccc(Cl)c(Cl)c2)C1=O)c1cccs1 (configuration not stated)	dFosB act-1 25 | dFosB act-2 inactive
N=c1ccn(O)cc1CCc1ccccc1	none (no result: MEKK2wt PB1 HTS, DNA FID counter, MEKK3 PB1 HTS, MEKK2mut PB1 HTS)
CC(=O)c1ccc(-n2c(CCC(=O)O)ccc2-c2ccc(Cl)cc2)cc1	none
O=C(COC(=O)/C=C/c1cccc(Cl)c1)NC1CCCC1	none (no result: MEKK2wt PB1 HTS, DNA FID counter, MEKK3 PB1 HTS, MEKK2mut PB1 HTS)
CN(C(=O)COC(=O)c1c2c(nc3ccccc13)/C(=C/c1cccc([N+](=O)[O-])c1)CCC2)C1CCS(=O)(=O)C1 (configuration not stated)	dFosB act-1 17 | dFosB act-2 inactive
O=C(Nc1nc(-c2ccccc2)nc2ccccc12)c1ccc(F)cc1	dFosB act-1 22 | dFosB act-2 inactive
O=C(CN1C(=O)COc2ccc(Cl)cc21)Nc1nccs1	dFosB act-1 20 (no result: MEKK2wt PB1 HTS, DNA FID counter, MEKK3 PB1 HTS, MEKK2mut PB1 HTS) | dFosB act-2 inactive
O=C(CN1CCCCC1)Nc1c2c(nc3ccccc13)N(c1ccccc1)CC2	dFosB act-1 56.0 | dFosB act-2 inactive
CCCCn1c(N)c(N(CC(C)C)C(=O)c2cc3c(s2)CCC3)c(=O)[nH]c1=O	none (no result: MEKK2wt PB1 HTS, DNA FID counter, MEKK3 PB1 HTS, MEKK2mut PB1 HTS)
Cc1cccc(C(C)C)c1NC(=O)CN(C)Cc1cccc(F)c1	none
CC1=C(C(=O)OC(C)C)C(c2cccc([N+](=O)[O-])c2)n2c(cc(=O)[nH]c2=S)N1 (configuration not stated)	none
Cc1ccc(-c2cnn(-c3ccccc3)c2N)cc1	none
CCOc1ccc(S(=O)(=O)NNS(=O)(=O)c2ccc(C)cc2C)cc1	none
COc1ccc(C(=O)Nc2ccc(C(=O)NCCc3ccc(OC)c(OC)c3)cc2)cc1	dFosB act-1 41 | dFosB act-2 inactive
O=C(c1cc(C2CC2)nn1-c1ccccc1)N1CCN(S(=O)(=O)c2ccccc2)CC1	none (no result: MEKK2wt PB1 HTS, DNA FID counter, MEKK3 PB1 HTS, MEKK2mut PB1 HTS)
CCOC(=O)c1c(NC(=O)C(NCCN(C)C)c2ccccc2)sc2c1CCCC2 (configuration not stated)	dFosB act-1 34.1, MEKK2wt PB1 HTS 171.0, MEKK2mut PB1 HTS 43.0 | dFosB act-2 inconclusive
COc1ccc(-c2csc(NC(=S)NC(=O)c3ccco3)n2)cc1	dFosB act-1 47 | dFosB act-2 inactive
O=C(O)CCc1ccc(S(=O)(=O)Nc2ccccc2N2CCCCC2)cc1	none (no result: MEKK2wt PB1 HTS, DNA FID counter, MEKK3 PB1 HTS, MEKK2mut PB1 HTS)
CS(=O)(=O)N(CC(=O)Nc1c(F)cccc1F)c1ccc(C23CC4CC(CC(C4)C2)C3)cc1	dFosB act-1 54 | dFosB act-2 inactive
O=C(NNS(=O)(=O)c1ccc(Br)cc1)NC1CCCCC1	none
NS(=O)(=O)c1ccc(NC(=O)c2cc(-c3cc(Cl)ccc3O)n[nH]2)cc1	dFosB act-1 38 | dFosB act-2 inactive
CC(=O)c1sc(NC(=O)c2ccc(F)cc2)nc1-c1ccccc1	dFosB act-1 25 | dFosB act-2 inactive
CC(C)(C)N1CCC1C(N)=O (configuration not stated)	none (no result: dFosB act-1)
O=C(Nc1ccc(S(=O)(=O)Nc2nccs2)cc1)c1ccc(N2C(=O)c3ccccc3C2=O)cc1	dFosB act-1 33.1 | dFosB act-2 inactive
CN(C)CCCNC(=S)N(Cc1cccs1)Cc1cc2cc3c(cc2[nH]c1=O)OCCO3	dFosB act-1 32 | dFosB act-2 inactive
CN1CCN(c2ccc(NC(=S)NC(=O)c3cccc4ccccc34)cc2)CC1	none
CS(=O)(=O)c1cccc(C(=O)Nc2ccc(-c3nc4ccccc4[nH]3)cc2)c1	dFosB act-1 37 | dFosB act-2 inactive
CN(C)c1ccc(CN2CCC(C(N)=O)CC2)cc1	none
CNc1nc(C)c(C(=O)OCc2ccccc2)s1	none
Cc1nc2[nH]c(=S)[nH]c2c(=O)[nH]1	none (no result: MEKK2wt PB1 HTS, DNA FID counter, MEKK3 PB1 HTS, MEKK2mut PB1 HTS)
NC(=O)c1ccc(NC(=O)CSC2=Nc3ccccc3C3CC=NN23)cc1 (configuration not stated)	dFosB act-1 24.9 | dFosB act-2 inactive
